# Screening data as filed in PubChem.
# Only some compounds are listed: those with a hit (about 7% of all), similar ones and a draw of the others.
# ATXN2 expr inh – reduces ATXN2 reporter expression in HEK-293 cells | HEK-293 ATXN2-luciferase reporter, luminescence, 24 h | Potency, µM (doses to about 57 µM), without a hit: at the highest dose activity change, negative = inhibition, most hits filed as inhibitors | 0.72% of 360,000 active; note: potency is the fitted concentration of half-maximal effect; % is set by controls: 0 for no effect and ±100 for the full control effect; nearly all actives have a fitted effect of over 55% in size
#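 ATXN2-luciferase reporter cells (luciferase flanked by upstream and downstream ATXN2 gene portions) were treated 24 h at 37 °C with compounds at up to 57 uM. SteadyGlo luminescence gave expression; GF-AFC fluorescence gave viability.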
# D3 ag – D3 dopamine receptor (human) agonism. 0.58% of 410,000 active. AID 652048. max activation, %. P35462. D3R DiscoveRx beta-arrestin cells, luminescence, 90 min; in the data active = max activation above about 30%; note: 0% is about no effect
# Target sequence (P35462 whole entry, looked up): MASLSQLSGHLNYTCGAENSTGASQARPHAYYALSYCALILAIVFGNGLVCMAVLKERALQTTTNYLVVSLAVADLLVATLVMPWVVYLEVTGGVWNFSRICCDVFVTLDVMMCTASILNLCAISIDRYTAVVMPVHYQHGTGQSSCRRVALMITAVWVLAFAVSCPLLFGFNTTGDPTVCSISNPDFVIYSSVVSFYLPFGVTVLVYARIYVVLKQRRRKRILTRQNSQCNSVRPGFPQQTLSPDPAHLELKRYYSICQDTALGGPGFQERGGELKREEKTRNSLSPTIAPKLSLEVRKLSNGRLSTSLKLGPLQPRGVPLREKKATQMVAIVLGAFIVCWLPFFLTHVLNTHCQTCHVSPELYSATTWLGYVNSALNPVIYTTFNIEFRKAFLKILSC
#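 Cells at 1500/well, incubated overnight, then treated with pinned compounds (dopamine as control) for 90 min at 37 degrees C. DiscoveRx reagent added for 30 - 60 minutes at room temperature; luminescence read.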
# D3 antag – antagonists of human D3 dopamine receptor; P35462; D3R cells, DiscoveRx beta-arrestin luminescence, antagonist mode; active compounds read low; max response, negative = inhibition, %; 2.5% of 360,000 active; in the data active = max response below about -50%; inconclusive = no clear call, values can overlap the other calls; note: % is set by controls: 0 for no effect and ±100 for the full control effect
#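 Cells expressing the human receptor were seeded at 1500 cells/well, incubated overnight at 37 degrees C in 5% CO2, then exposed to library compounds with dopamine controls for 90 minutes at 37 degrees C before luminescent detection.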
# Integrin act MD – activates integrin-mediated alleviation for muscular dystrophy | alpha7betagal myoblasts, beta-gal FDG fluorescence, 48 h | Potency, µM (top dose mostly 38.3 µM), inactives show top-dose activation, hits mostly activators | 0.064% of 350,000 active;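 note: potency is the fitted concentration of half-maximal effect; 100% = response of the positive control SU9516; nearly all actives have a fitted effect of over 60% in size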
#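 alpha7betagal+/- myoblasts (passage 13, 250/well) treated 48 h at 37C with compounds at 1:260 dilution of DMSO stock. Lysed, then beta-galactosidase activity read as FDG fluorescence (ex 480/em 540) after 30 min, with pre-read for autofluorescence.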
# IL1B secr inh – inhibitors of inflammasome signaling (IL-1 beta secretion); 4.7% of 360,000 active; activity change, % at 57.5 µM; THP-1 LPS/ATP IL-1B secretion, AlphaLISA, 16 h; active compounds read low; in the data active = activity change below about -50%; inconclusive = mostly about -30% to -49%; note: % is set by controls: 0 for no effect and ±100 for the full control effect
#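 Secreted IL-1B measured by AlphaLISA bead assay after 16 h compound exposure of THP-1 cells; compounds (final up to 57.5 uM) added 1 h before LPS (250 ng/mL) and ATP (1.25 mM) stimulation; lower signal means less secretion.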
# ATXN viability – reduces viability in counter-screen for ATXN expression inhibitors; 0.49% of 400,000 active; S2 cells (HEK-293 line with an ATXN2-luciferase reporter) viability, CellTiter-Fluor protease fluorescence, 24 h; Potency, µM (top dose mostly 56.7 µM), actives largely listed as cytotoxic; note: potency is the fitted concentration of half-maximal effect; nearly all actives have a fitted effect of over 40% in size
# * hit, by the source's call; i = inactive; ? = inconclusive; . = no result given; [ ] = another dose, or the depositor's remark. Unless noted, calls come from the whole dose curve; as a rule, active = well fitted curve in the direction sought with a large enough effect; inconclusive = small, poorly fitted or top-dose-only effect, or another doubt; inactive = no such curve, though single readings can be large; an effect the other way counts as inactive or inconclusive.
SMILES,ATXN2 expr inh,D3 ag,D3 antag,Integrin act MD,IL1B secr inh,ATXN viability
CCCNC(=O)c1ccc(S(=O)(=O)c2ccc(OC)cc2)c([N+](=O)[O-])c1,-32%,-14,17,-35%,-92*,i
CCN(CCNC(=O)C1CCN(Cc2nc(-c3ccc(Cl)cc3)oc2C)CC1)c1ccccc1,?,-8,-19,-51%,-54*,?
COc1ccc(-c2cc(C(F)(F)F)nc(SCCC(=O)Nc3cc(C)ccc3O)n2)cc1,6%,37*,.,.,.,i
Oc1c(Cl)cc(Cl)cc1/C=N/Nc1ncc(Br)cn1,?,-25,-107*,21%,10,?
Cc1cccc(-c2[nH]ncc2-c2ccc3ncccc3n2)n1,6%,.,.,.,.,.
COc1ccc(OC)c(NC(=O)c2cccc(N3C(=O)C4C5C=CC(C6CC56)C4C3=O)c2)c1 (stereo not drawn),.,8,35,-35%,-3,14µM*
COc1ccc(-n2nc3c(N4CCCC(C(=O)NCc5cccc(F)c5)C4)nnc(C)c3c2C)cc1 (stereo not drawn),?,17,.,.,.,.
CCCCCCCCN1C(=O)[C@H](CC(=O)NCCCCc2ccccc2)C[C@@]2(C(=O)OC)CC(C)(C)CC=C12,.,-13,-24,.,16,.
Cn1c(=O)c2c(n3cnnc13)-c1ccccc1CC21CCCC1,-17%,3,-56*,-18%,-12,?
COc1ccc(CC(=O)Nc2cccc(-c3nnc(-c4ccccc4)o3)c2)cc1OC,?,28,13,-60%,-72*,.
Cc1cccc(CCN2C(Nc3ccccc3)=NC[C@@H]2CC(C)C)c1,?,-25,-18,-50%,-54*,?
OCC[C@@H]1C[C@H](O)[C@@H](O)[C@@]2(OCc3cc(Cl)ccc32)O1,-4%,-6,-22,5%,19,i
N/C(=N\OC(=O)/C=C/c1ccccc1)c1ccncc1,24%,-1,2,-12%,-50*,i
C=CCN(CC=C)CCOc1ccc(C)cc1[N+](=O)[O-],37%,-9,-96*,-15%,0,i
Cc1ccc(CN2CCN(Cc3cnn(-c4ccc(Cl)cc4)c3)CC2CCO)o1 (stereo not drawn),-14%,-19,-19,-14%,-57*,i
CSc1ccccc1OCc1cc(C(=O)N2CCN(C3CCCC3)C(=O)C2)no1,43%,0,-3,-1%,-2,i
CC1CC(C)CN(C(=O)C2CCCN(S(=O)(=O)c3cccc4nonc34)C2)C1 (stereo not drawn),-4%,3,-7,?,-3,i
CC(=O)Nc1ccc2c(c1)n(C)c(=O)n2C,20%,4,15,2%,19,i
Cc1cccc(-c2nnn3c2nc(NCc2ccc4c(c2)OCO4)c2ccccc23)c1,21%,3,.,.,.,i
C(=N\c1nc2ccccc2[nH]1)/c1cccs1,7%,-2,-57*,-9%,1,i
COc1ccc(N(Cc2cc(=O)[nH]c3ccccc23)C(=O)CCl)cc1,?,5,8,-69%,-98*,.
CCc1nc2c(OCc3ccc(Cl)cc3Cl)cccn2c1N(C)C(C)=O,18µM*,-1,4,.,?,.
O=C(CN(Cc1ccc(F)cc1)C(=O)c1csnn1)NCc1ccc2c(c1)OCO2,-16%,0,-5,-44%,-9,i
O=C(Cc1cccc(C(F)(F)F)c1)NCc1cccc(Cl)c1,-9%,2,1,-14%,-7,i
OC[C@@H]1CN(Cc2ccccc2)C[C@H](n2ccc3c(N4CCCC4)ncnc32)O1,14%,6,6,.,-56*,i
SMILES,ATXN2 expr inh,D3 ag,D3 antag,Integrin act MD,IL1B secr inh,ATXN viability
COc1ccc(S(=O)(=O)N2CCCC(C(=O)Nc3ccc4c(c3)OCCO4)C2)cc1 (stereo not drawn),0%,-4,-3,11%,?,i
CCCCC[C@H](O)/C=C/[C@H]1CCC(=O)[C@@H]1CCCCCCC(=O)N1CCCCC1CO (stereo partly drawn),?,30*,83,-30%,-23,.
CC(C)/C=C/CN1CCN(CCCc2ccccc2)C(CCO)C1 (stereo not drawn),-2%,-17,-63*,-4%,-9,i
CCN(CC)C(=O)C(Oc1ccc(C)nc1[N+](=O)[O-])c1ccccc1 (stereo not drawn),-9%,-14,-5,0%,-11,i
COc1ccc(C(=O)NCCn2cc(SCc3c(F)cccc3Cl)c3ccccc32)cc1,?,-11,.,.,.,14µM*
Brc1csc(C=Nc2ccc3c(c2)OCCOCCOCCOCCO3)c1,-12%,5,0,3%,-3,?
CCc1ccc(-c2cn3nc(CC)sc3n2)cc1,4%,-11,.,.,.,i
COc1ccc(CNC(=O)c2nc(SC(C)C)ncc2Cl)cc1,-13%,-14,.,.,.,i
CC(=O)N1CCN(Cc2nc3cc(NS(C)(=O)=O)ccc3n2C)CC1,-4%,-10,2,4%,12,i
O=C1c2ccc3c4c(ccc(c24)C(=O)N1CCCCO)C(=O)N(CCCCO)C3=O,?,4,0,-58%,-72*,?
S=C1NCCc2ccc(Cl)cc2C1c1ccccc1 (stereo not drawn),-5%,-3,-62*,-34%,6,i
O=C(Nc1nc2ccccc2[nH]1)c1ccc(OC(F)F)cc1,-31%,3,6,3%,-13,i
CC(C)C[C@H](NC(=O)[C@@H](NC(=O)c1cccc(-c2ccccc2)n1)[C@@H](C)O)B(O)O,0.061µM*,.,.,.,.,.
COc1ccc(/C=C(/C#N)c2nc(-c3ccc(-c4ccccc4)cc3)cs2)cc1OC,0%,9,.,.,.,i
CC(C)c1cc(C(=O)NNC(=S)NCc2ccco2)c(O)c(C(C)C)c1,?,7,30,0%,-54*,?
CCN(CC)S(=O)(=O)c1ccc(NC(=O)c2ccc3c(=O)n4c(nc3c2)CCCCC4)cc1,22µM*,0,.,.,.,.
CC(C)(Oc1ccc(Cl)cc1)C(=O)NC1CCCCC1,-2%,2,1,29%,-11,i
O=C(Nc1ccc2nc3n(c(=O)c2c1)CCCC3)c1cccc([N+](=O)[O-])c1,8%,19,13,-9%,-6,?
COc1ccc(Nc2nc(N3CCCCC3)c3ccccc3n2)cc1,?,3,?,-47%,-101*,?
COc1ccc(C)cc1C1=CC(=O)C[C@H](c2ccc(F)cc2)C1,-6%,-25,0,-7%,?,i
Cn1c(=O)c2[nH]c(C3CC3)nc2n(C)c1=O,4%,-8,10,-2%,-3,i
CCc1ccccc1NC(=O)Nc1cccn(Cc2ccc(F)cc2)c1=O,.,-9,-23,7%,-11,i
Cc1ccc(/C=C/C(=O)OC(C)C(=O)Nc2ccc(Cl)cn2)o1 (stereo not drawn),12%,2,13,2%,i,i
